The source of these data is publication PMC4336329 (PLoS ONE, 2015).

The whole screen tested about 310,000 compounds, of which about 14,000 (4.5%) showed an effect of 50% or more. The effect is printed as a negative number. The sample holds strong results, similar compounds and a random draw of the others, so the mix is not that of the screen.
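Also: peak tail current of the secondary pulse compared with the same well before compound.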

In this experiment the target is human ether-à-go-go-related gene (hERG) potassium channel (human, UniProt Q12809). The experiment is described as follows: primary screen, population patch clamp on CHO cells stably expressing hERG; higher = less effect of the substance.
human ether-à-go-go-related gene (hERG) potassium channel, sequence (Q12809 whole entry, looked up): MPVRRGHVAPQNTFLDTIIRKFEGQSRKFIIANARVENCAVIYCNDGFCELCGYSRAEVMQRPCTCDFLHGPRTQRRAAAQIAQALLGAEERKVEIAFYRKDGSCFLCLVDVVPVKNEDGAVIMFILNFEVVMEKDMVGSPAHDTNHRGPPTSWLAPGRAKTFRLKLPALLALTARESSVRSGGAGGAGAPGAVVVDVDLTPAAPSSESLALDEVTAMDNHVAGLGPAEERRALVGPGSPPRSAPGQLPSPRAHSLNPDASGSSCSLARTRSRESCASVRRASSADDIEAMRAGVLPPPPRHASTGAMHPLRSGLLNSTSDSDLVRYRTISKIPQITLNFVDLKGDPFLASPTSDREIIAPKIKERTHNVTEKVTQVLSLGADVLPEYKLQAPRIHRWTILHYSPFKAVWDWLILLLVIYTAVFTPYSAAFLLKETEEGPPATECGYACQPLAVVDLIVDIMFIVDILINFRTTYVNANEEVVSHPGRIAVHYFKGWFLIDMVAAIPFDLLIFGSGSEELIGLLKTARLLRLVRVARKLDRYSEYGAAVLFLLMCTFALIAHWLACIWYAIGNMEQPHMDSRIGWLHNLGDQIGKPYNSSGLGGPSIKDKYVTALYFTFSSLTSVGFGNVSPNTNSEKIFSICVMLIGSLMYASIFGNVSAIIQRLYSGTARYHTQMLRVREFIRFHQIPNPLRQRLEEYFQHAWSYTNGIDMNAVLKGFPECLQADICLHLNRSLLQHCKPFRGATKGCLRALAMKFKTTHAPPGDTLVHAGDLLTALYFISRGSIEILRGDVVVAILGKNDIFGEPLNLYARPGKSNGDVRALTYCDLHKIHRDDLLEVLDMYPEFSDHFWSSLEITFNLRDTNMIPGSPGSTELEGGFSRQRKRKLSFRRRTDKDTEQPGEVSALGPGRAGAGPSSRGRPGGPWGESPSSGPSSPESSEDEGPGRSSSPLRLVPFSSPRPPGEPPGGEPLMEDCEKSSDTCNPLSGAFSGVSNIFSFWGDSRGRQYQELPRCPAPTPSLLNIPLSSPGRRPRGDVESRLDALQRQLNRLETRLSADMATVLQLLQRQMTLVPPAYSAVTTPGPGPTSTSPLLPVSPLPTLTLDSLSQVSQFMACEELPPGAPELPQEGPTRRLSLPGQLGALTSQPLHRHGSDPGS
For `Cc1cc(=O)[nH]c(/N=C(\N)Nc2cccc3ccccc23)n1`, the “hERG current change (%, negative = inhibition) at 10uM” value is on record as 11.5%.
As for `CN1CCN(Cc2nc(-c3cccs3)no2)CC1c1ccccc1` (stereo not drawn), the “hERG current change (%, negative = inhibition) at 10uM” value came out at -8.45%.
On to `CCN(CC(=O)N1CCN(C)CC1)S(=O)(=O)c1ccc(Cl)cc1`, for which the “hERG current change (%, negative = inhibition) at 10uM” value was -5.94%.
On to `CN(Cc1cn(Cc2ccccc2)nc1-c1ccc2c(c1)OCO2)Cc1nccn1C`, for which the “hERG current change (%, negative = inhibition) at 10uM” value was -32.7%.
As for `COc1ccc(OCC(=O)N2CCN(C(=O)COc3ccc(Br)cc3)CC2)cc1`, the “hERG current change (%, negative = inhibition) at 10uM” value is listed as -71.9%.
Consider `CC1CCCCN1C(=S)Nc1ccc2nc3n(c(=O)c2c1)CCCCC3` (stereo not drawn), for which the “hERG current change (%, negative = inhibition) at 10uM” value is -59%.
As to `CN(CCc1cnn(C)c1)Cc1cn(C)nc1-c1ccc2c(c1)OCCO2`, the “hERG current change (%, negative = inhibition) at 10uM” value is recorded as 5.94%.
Next, `Cn1c2c(c(=O)c3ccccc31)CCCC2`: -4.88%; `Cc1ccc(C(=O)N2N=C(c3ccccc3O)CC2c2ccccc2)cc1` (stereo not drawn): 14.6%; `COc1ccc(S(=O)(=O)N2CCN(CC(=O)Nc3ccccc3OC)CC2)cc1`: -5.56%.
As to `Cc1ccc(NC(=O)CCCCCN2C(=O)[C@@H]3Cc4ccccc4CN3C2=O)cc1`, the “hERG current change (%, negative = inhibition) at 10uM” value is on record as -12.1%.
As for `CCOC(=O)N1CCN(S(=O)(=O)c2cc(Cl)c(OC)cc2Cl)CC1`, the “hERG current change (%, negative = inhibition) at 10uM” value is reported as 4.96%.
Take `CCCCN1C(=O)C(=O)N(CC(=O)N2N=C3/C(=C/c4ccco4)CCCC3C2c2ccco2)C1=O` (stereo not drawn): the “hERG current change (%, negative = inhibition) at 10uM” value is listed as -75%.
As for `Cc1ccc(NC2=NCC(=O)N2Cc2ccc3c(c2)OCO3)c(C)c1`, the “hERG current change (%, negative = inhibition) at 10uM” value was -1.91%.
The same measure for `COc1nnc(-c2ccc(N3CCOCC3)c(NC(=O)C3CCCCC3)c2)c2ccccc12`: -37.3%; for `CCCn1nc(Oc2nc(NCC)nc(NCC)n2)ccc1=O`: 1.1%; for `COc1ccc(S(=O)(=O)N2CCC(N3CCCC3)CC2)cc1`: 22.3%.
Next, `NC(=O)[C@@H]1CCCN1Cc1nc(-c2ccc(C(F)(F)F)cc2)no1`: -5.68%; `Cc1ccc(Nc2nc(-c3c(C)nc4ncccn34)cs2)cc1`: -10.4%; `Cc1ccccc1Nc1nc(N)nc(CN2CCN(C(=O)c3ccccc3)CC2)n1`: -37.9%.
Regarding `Cc1ccc(C(=O)N/C(=C\c2cn(C)c3ccccc23)C(=O)NCCCN2CCOCC2)cc1`, the “hERG current change (%, negative = inhibition) at 10uM” value is reported as 0.137%.
As for `CCCCC1OC23CCCCC2C(C#N)(C(=N)O3)C1(C#N)C#N` (stereo not drawn), the “hERG current change (%, negative = inhibition) at 10uM” value was 4.17%.
The same measure for `CC(=O)c1c(C)[nH]c(C(=O)CSc2nc3ccccc3c(=O)n2CCCN2CCOCC2)c1C`: -15.5%; for `CCN(/C=N/c1sc2c(c1C#N)CCCCC2)CC`: 5.56%.
For `O=C(NCCCN1CCOCC1)c1ccc2ccccc2c1`, the “hERG current change (%, negative = inhibition) at 10uM” value was -2.68%.
The same measure for `CC(C)n1c(SCc2cc(=O)[nH]c3ccccc23)nc2c1c(=O)n(C)c(=O)n2C`: -7.13%.
Regarding `Cc1ccc(C2=NCCn3c2c2ccc(C(F)(F)F)cc2[n+]3[O-])cc1`, the “hERG current change (%, negative = inhibition) at 10uM” value is -26.2%.
The same measure for `COc1ccc(C(OCC(O)CN(C)C2CCCCC2)c2ccc(OC)cc2)cc1` (stereo not drawn): -69.8%; for `CC(C)[C@H](NC(=O)C1CCN(S(=O)(=O)c2ccc(F)cc2)CC1)C(=O)N1CCCCCC1`: 5.18%; for `CCN(CC)CCCN=C(C)c1c(O)n(C2CCCCC2)c(=O)[nH]c1=O`: -48.7%.
The same measure for `OCCC1CN(Cc2ccc(Oc3ncccn3)cc2)CCN1Cc1ccc(F)c(F)c1` (stereo not drawn): -23.6%; for `Cc1ccc(-c2nc(CN3CCCC(C(=O)N4CCOCC4)C3)c(C)o2)cc1` (stereo not drawn): -37.5%; for `CCCCN(CC)S(=O)(=O)c1ccc(C(=O)N(CCCN(C)C)c2nc3cc(C)cc(C)c3s2)cc1.Cl`: -73%.
As to `CCOC(=O)C1CCN(S(=O)(=O)c2ccc(CN3C(=O)c4cccnc4C3=O)cc2)CC1`, the “hERG current change (%, negative = inhibition) at 10uM” value is -9.61%.
Turning to `O=C(CCS(=O)CCC(=O)NCc1ccccc1)NCc1ccccc1`, the “hERG current change (%, negative = inhibition) at 10uM” value is given as 17.7%.
In the case of `CCN(CC)S(=O)(=O)c1cccc(NC(=O)CNC2CCCCCC2)c1.O=C(O)C(=O)O`, the “hERG current change (%, negative = inhibition) at 10uM” value was -60.8%.
`CCOC(=O)c1cc2c(=O)n3ccccc3nc2n(Cc2ccco2)c1=NC(=O)c1ccc(OC)cc1OC`: the “hERG current change (%, negative = inhibition) at 10uM” value is -54.2%.
For `CC1CCN(CCCCOc2ccc(Br)cc2)CC1`, the “hERG current change (%, negative = inhibition) at 10uM” value is -69.4%.
For `Cc1ccc(C(C(=O)NCc2ccc(F)cc2)N(C(=O)c2csnn2)C2CC2)cc1` (stereo not drawn), the “hERG current change (%, negative = inhibition) at 10uM” value was -19.3%.
Regarding `CCOC(=O)N1CCC(N2Cc3cccc(C(=O)NC(C)c4ccc5c(c4)OCCO5)c3C2=O)CC1` (stereo not drawn), the “hERG current change (%, negative = inhibition) at 10uM” value is -67.5%.
For `Cc1nc(-c2ccccc2)sc1C1(C)CC(c2ccccc2F)=NO1` (stereo not drawn), the “hERG current change (%, negative = inhibition) at 10uM” value was 1.13%.
Next, `CC(C)(C)P(=O)(c1ccncc1)N1CCCC1` (stereo not drawn): 2.14%; `O=C(CN1CCCCC1)Nc1cccc(-n2cnnn2)c1`: 0.45%.
For `CCOC(=O)c1csc(N)c1-c1ccc([N+](=O)[O-])cc1`, the “hERG current change (%, negative = inhibition) at 10uM” value is recorded as 6.52%.
On to `CC1(C)CC(NC(=O)COc2cc3oc(=O)c4c(c3cc2Cl)CCC4)CC(C)(C)N1`, for which the “hERG current change (%, negative = inhibition) at 10uM” value was found to be 11.2%.
